Source: PubChem BioAssay
p53 reactivator – mutant p53 re-activation in reporter cells | H1299 p53-A138V BP100-luciferase reporter, luminescence, 24 h | hit rate 0.063% among 320,000 | Potency, µM (doses to about 92.2 µM), inactives show top-dose activity change, positive = activation, usual class: activators; further: potency means the concentration at half of the fitted maximal effect; % of control where 0% means no effect; nearly all actives have a fitted effect of over 45% in size
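H1299 (p53-null), stable ts p53-A138V + BP100-Luc; 1000 cells/well, Opti-MEM/10% FBS; cpd 4 pt, 1:5; 24 h, 37 deg C, 5% CO2; detection reagent 10 min RT; luminescence.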
uPA surface inh – blocks generation of uPA at the cell surface; cell surface uPA generation assay, qHTS; Potency, µM (titrated, usually from 38.3 µM), for the others: top-dose activity change, negative = inhibition, actives largely listed as inhibitors; hit rate 0.31% among 330,000; AID 540303; active means well fitted inhibition curve with a large enough effect; inconclusive means small, poorly fitted or top-dose-only effect; inactive means no such curve, though single readings can be large or run the other way; tested in mouse RAW 264.7 cells; further: potency means the concentration at half of the fitted maximal effect; on the % scale 0 is the no-effect control and ±100 the full control effect; nearly all actives have a fitted effect of over 55% in size
B2AR arrestin – beta2AR (human) beta-arrestin recruitment activity; beta-arrestin recruitment to beta2AR, cell-based reporter; Potency, µM (titrated, usually from 46.1 µM), for the others: at the top dose activation, hits mostly activators; hit rate 0.02% among 330,000;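 further: potency means the concentration at half of the fitted maximal effect; 0% = DMSO controls and full agonism = EC100 isoproterenol or metaproterenol; nearly all actives have a fitted effect of over 65% in size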
Target sequence (P07550 whole entry, looked up): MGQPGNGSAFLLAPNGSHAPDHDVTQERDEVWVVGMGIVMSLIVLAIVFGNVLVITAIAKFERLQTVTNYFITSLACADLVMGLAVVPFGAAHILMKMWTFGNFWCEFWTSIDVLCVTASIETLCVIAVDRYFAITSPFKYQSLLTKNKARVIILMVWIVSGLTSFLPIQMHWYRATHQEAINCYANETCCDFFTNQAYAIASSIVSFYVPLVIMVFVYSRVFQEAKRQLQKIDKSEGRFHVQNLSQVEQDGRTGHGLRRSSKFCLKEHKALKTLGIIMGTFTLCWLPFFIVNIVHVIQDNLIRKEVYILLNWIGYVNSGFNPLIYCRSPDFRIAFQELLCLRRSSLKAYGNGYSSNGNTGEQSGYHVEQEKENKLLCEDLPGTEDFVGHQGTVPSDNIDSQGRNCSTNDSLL
ClpP mod – qHTS Assay for Activators of ClpP | purified B. subtilis ClpP, FRET peptide cleavage, 20 min | ATP-dependent Clp protease proteolytic subunit (Bacillus subtilis (strain 168)), P80244 | AID 651965, 2013 | Potency, µM (highest dose often 57.5 µM), for the others: at the top dose activity change, negative = active | hit rate 1.9% among 340,000; active means well fitted falling curve with a large enough effect; inconclusive means small, poorly fitted or top-dose-only effect; inactive means no such curve, though single readings can be large or run the other way; further: potency means the concentration at half of the fitted maximal effect; the source files actives as falling curves though it sought activators and does not explain the sign; nearly all actives have a fitted effect of over 65% in size
Target sequence (P80244 whole entry, looked up): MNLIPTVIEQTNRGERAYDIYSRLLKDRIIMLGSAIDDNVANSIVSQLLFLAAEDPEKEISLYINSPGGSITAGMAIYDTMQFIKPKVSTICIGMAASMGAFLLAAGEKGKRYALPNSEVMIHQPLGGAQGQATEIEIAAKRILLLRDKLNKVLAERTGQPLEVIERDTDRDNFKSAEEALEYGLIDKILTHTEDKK
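FRET quenching reversal measured ClpP activation: 10 microg/mL B. subtilis ClpP at pH 8 with the FRET-FV decapeptide, read at 430 nm after 320 nm excitation. The 20-min minus 0-min signal was scaled between DMSO/no-enzyme wells and ADEP (5.8 microM final).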
Mito fusion yeast – blocks mitochondrial division or promotes mitochondrial fusion; S. cerevisiae fusion-defective mutant growth rescue, CellTiterGlo 48 h; Potency, µM (titrated, usually from 46.1 µM), without a hit: at the top dose growth rescue (activation), usual class: activators; hit rate 0.23% among 320,000; further: potency means the concentration at half of the fitted maximal effect; % of control where 0% means no effect; nearly all actives have a fitted effect of over 45% in size
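Compounds are tested for their ability to restore growth of mitochondrial fusion-defective yeast strains at non-permissive 37C in YPEG medium over 48 hours. Viability is quantified by luciferase luminescence.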
Giardia kill – Giardia lamblia killing; Giardia lamblia trophozoite viability; activity change, % at 7.66 µM, hits read low; AID 540267; hit rate 0.15% among 340,000; in the data active means activity change below about -80%; inconclusive means between about -30% and that limit;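 further: parasites exposed to compound for two days anaerobically before the ATP read; on the % scale 0 is the no-effect control and ±100 the full control effect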
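Luminescence from cellular ATP indicates surviving trophozoites (100 cells/well) following 48 hrs anaerobic compound treatment at 37 deg C; signal develops 15-30 min at room temperature.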
ClpP inh valid – Bacillus subtilis ClpP inhibition, validated hit. shares compounds with ClpP mod. purified B. subtilis ClpP, FRET-FV substrate cleavage, 20 min. Potency, µM (top dose mostly 57.5 µM), for the others: top-dose activity change, negative = inhibition, actives largely listed as inhibitors. hit rate 40% among 470; further: potency means the concentration at half of the fitted maximal effect; on the % scale 0 is the no-effect control and ±100 the full control effect; nearly all actives have a fitted effect of over 70% in size
The depositor's hits bear a star; ? = inconclusive; . = no result shown. A selection: hits, their analogues and other compounds. The true share with any hit is near 2.1%. Unless noted, the call rests on the fitted dose curve; in most records, active means well fitted curve in the direction sought with a large enough effect; inconclusive means small, poorly fitted or top-dose-only effect, or another doubt; inactive means no such curve, though single readings can be large; an effect the other way counts as inactive or inconclusive.

SMILES	p53 reactivator	uPA surface inh	B2AR arrestin	ClpP mod	Mito fusion yeast	Giardia kill	ClpP inh valid
O=C(Nc1ccccc1N1CCN(C(=O)c2ccccc2)CC1)c1ccc([N+](=O)[O-])o1	-14%	-11%	0%	.	15%	-86*	.
CC1CCN(c2ccccc2NC(=O)c2ccc([N+](=O)[O-])o2)CC1	0%	1%	0%	.	11%	-24	.
Cc1ccc(-c2cn3c(n2)sc2cc(C(=O)NCCC4=CCCCC4)ccc23)cc1	.	.	.	-19%	.	.	.
COc1nc(Nc2ccc(-c3nc4ccccc4o3)cc2)nc(N2CCOCC2)n1	.	-3%	.	8.9µM*	.	-6	19µM*
CC1CCCCN1S(=O)(=O)c1ccc2[nH]c(=O)cc(C(=O)NCCc3ccc(Cl)cc3)c2c1 (centres undefined)	.	.	.	-10%	.	.	.
CC1=C(c2ccc(C)cc2)S(=O)(=O)N(Cc2ccc(C(=O)NCc3ccccc3)cc2)C1=O	.	.	.	5µM*	.	.	-2%
Cc1cccc(Nc2c3c(nc4nncn24)CCC3)c1C	.	.	.	-1%	.	.	.
CCc1c(C)nc2c(OC)cccc2c1SCCC(=O)O	-13%	1%	0%	?	3%	-1	.
COc1ccc(S(=O)(=O)N2CCCC2C(=O)Nc2nc3c(s2)CCCC3)cc1 (centres undefined)	1%	10%	0%	6.3µM*	12%	8	0%
CC(Cc1ccc(O)c(O)c1)C(C)Cc1ccc(O)c(O)c1 (centres undefined)	.	?	.	0%	.	25	.
COc1ccc(NC(=O)C2=C(C)Nc3nc(SCc4ccc(C)cc4C)nn3C2c2cccc(OC)c2OC)cc1 (centres undefined)	.	.	.	81%	.	.	-19%
Cc1ccc(C)c(NC(=O)C(OC(=O)c2cnc(C)cn2)c2ccccc2)c1 (centres undefined)	1%	11%	0%	92%	3%	-12	0%
O=[N+]([O-])c1ccc(-c2nc(-c3cccs3)c(-c3cccs3)[nH]2)cc1	-5%	0%	-1%	2%	-2%	1	.
CCc1cccc(C)c1NC(=O)c1cnn(-c2ccc(OC)cc2)c1C1CCN(C(=O)OC(C)(C)C)CC1	.	.	.	1%	.	.	.
O=C(Nc1ccc(-c2cn3c(n2)SCC3)cc1)c1ccc2ccccc2n1	12%	-7%	0%	22µM*	3%	-6	.
CC(Nc1nc(N2CCN(S(C)(=O)=O)CC2)nc2ccccc12)c1ccccc1 (centres undefined)	-5%	-3%	0%	4µM*	-3%	-9	24µM*
COc1ccccc1NC(=O)c1oc2ccccc2c1NC(=O)c1ccco1	7%	.	0%	148%	4%	2	22µM*
CCCn1c2ccccc2c2cnn(CC(=O)N(CCCOC)Cc3ccco3)c(=O)c21	.	.	.	5%	.	.	.
Cc1csc2nc3cc(C(N)=O)ccc3c(=O)n12	5%	5%	-1%	5%	-25%	5	.
CCc1nn(-c2ccccc2)c2nc(-c3ccc(O)cc3)c3cc(OC)c(OC)cc3c12	.	.	.	4%	.	.	.
COC(=O)c1cc(C#N)c(Oc2ccccc2)nc1C	.	-5%	.	-3%	.	-24	.
Cc1ccc(C)c(OCCCC(=O)NC2CCCCC2)c1	.	7%	-1%	3.2µM*	-4%	1	0%
COc1cc2[nH]c(=O)n(Cc3ccc(C(=O)NCCCN4CCC(C)CC4)cc3)c(=O)c2cc1OC	-3%	-1%	0%	?	-1%	-4	.
Nc1n[nH]c2c1C1(CCCCC1)Cc1ccccc1-2	-7%	2%	-1%	-8%	18%	-16	.
CCC(=O)Oc1ccc2c(C)cc(=O)oc2c1C	13%	6%	0%	52%	2%	-16	.
SMILES	p53 reactivator	uPA surface inh	B2AR arrestin	ClpP mod	Mito fusion yeast	Giardia kill	ClpP inh valid
O=C1CC(c2ccccc2)Cc2nc3nc(C(F)(F)F)nn3cc21 (centres undefined)	-1%	-2%	-1%	79%	0%	-5	24%
Fc1cccc2sc(Nc3nc4ccccc4s3)nc12	?	2%	-1%	-5%	-13%	-6	.
Cc1cc(C)n2nc(-c3sccc3-n3c(C)ccc3C)cc2n1	?	-7%	0%	36%	5%	3	?
Cc1cccnc1NC(=O)c1ccc(S(=O)(=O)N2CCCCC2)cc1	-8%	3%	0%	3.5µM*	-1%	-5	0%
Cc1cccc(NC(=O)c2ccccc2C(=O)Nc2cccc(C)c2)c1	.	-4%	.	168%	.	0	-2%
O=c1n(Cc2ccc(Cl)cc2)c2sc3c(c2c2ncnn12)CCCC3	2%	-5%	0%	2.8µM*	?	-15	-3%
CCOC(=O)c1c(C)oc2ncnc(N3CCN(c4ccccc4OC)CC3)c12	.	.	.	-2%	.	.	.
Cc1cc2c(c(C)c1Cl)C(c1ccc3c(c1)OCO3)CC(O)(c1ccccc1)O2 (centres undefined)	.	.	.	.	.	3	.
CC(C)c1ccc(N2C(=O)CSC23C(=O)N(Cc2ccccc2F)c2ccccc23)cc1 (centres undefined)	.	.	.	0%	.	.	.
O=C(Oc1ccccc1C(=O)Nc1ccccc1)c1ccccc1Br	?	-16%	-1%	-2%	16µM*	-14	.
Cc1ccccc1C(=O)Nc1cccc(NC(=O)c2ccc(-c3ccc(Br)cc3)o2)c1	5%	2%	-1%	139%	1%	-1	?
CCCNC(=O)c1ccc(C2SCC(=O)N2Cc2ccccc2)cc1 (centres undefined)	-8%	2%	-1%	2.5µM*	7%	0	-1%
Cc1cc(=O)oc2c(C)c(OC(=O)c3ccco3)ccc12	.	3%	.	32%	.	-6	7%
COc1ccc(OC)c(C2=NOC(C(=O)NCc3cccnc3)C2)c1 (centres undefined)	0%	-7%	0%	0%	-8%	3	.
COc1ccc(-c2ccc(N(C)C)cc2)cc1[C@H]1[C@H]2C=CC[C@@H](C)[C@@H]2C(=O)N1Cc1ccccc1	13%	6%	-1%	2.2µM*	-33%	3	34µM*
Cc1ccc2[nH]c3c(=O)n(CCN4CCNCC4)cnc3c2c1	1%	2%	0%	8.9µM*	-3%	8	22µM*
COc1ccc(-c2cc3nc4n(c(=O)c3s2)CCC4)cc1	18%	.	-1%	106%	15%	?	1.9µM*
COc1ccc(N2C(=O)CSC23C(=O)N(CC(=O)NC2CCCCC2)c2ccccc23)cc1 (centres undefined)	.	.	.	1%	.	.	.
O=c1oc2ccccc2cc1-c1nnc(-c2cccc(Br)c2)o1	10%	-3%	-1%	0.71µM*	-7%	19	?
CCCN(CCC)CCNC(=O)Cn1cnc2sc(C)c(S(=O)(=O)N3CCN(c4ccccc4OC)CC3)c2c1=O	.	.	.	-4%	.	.	.
Cc1cc(/C=C2\C=Cc3ccccc32)cc(C)c1N	.	.	.	3%	.	.	.
